Here are results for 19 compounds from ChEMBL document CHEMBL3988442, “University of Dundee, Small-Polar-MMV Screening Library” (2021).

The assay has as its target AMP-activated protein kinase, AMPK (Homo sapiens) (UniProt P54646+O43741+P54619+Q9UGJ0+Q9Y478+Q13131+Q9UGI9). Kind of assay: AMP-dependent Kinase enzyme assay. An in vitro enzyme assay that detects ADP turnover that is directly proportional to AMPK activity. This uses naive AMPK that is activated during the assay with MK-8722. It is filed as functional. Particulars: 30 µM. Also on record: scale not given: direction of the effect not stated beside the values.
Consider `Cc1cccc(CCC(=O)N2CCOCC2c2c(C)n[nH]c2C)c1` (centres undefined), for which the Percent Effect is -2.62%.
With `COc1ccc(NC(=O)c2ccc[nH]2)c(N2CCN(C(C)=O)CC2)n1`, the Percent Effect is -4.59%.
Turning to `CS(=O)(=O)NCC1CCCN(C(=O)Nc2ccccc2Cl)C1` (centres undefined), the Percent Effect came out at 8.6%.
Under `O=c1cc2c(nn1CN1CCOCC1)CCC2` stands -2.08%.
The value for `CN(C)C(CNC(=O)c1cccc(-n2cnnn2)c1)c1ccccc1Cl` (centres undefined) was 2.54%; that for `COc1cccc2c1ccn2CCNC(=O)C(C)C` was 0.539%.
Consider `CCc1ncncc1C(=O)N1CCCN(Cc2ccc(C)cc2)CC1`, for which the Percent Effect was 1.25%.
The value for `CC(NC1(CNC(=O)C(C)(C)C#N)CCOCC1)c1ccccc1` (centres undefined) was -1.47%.
On to `COc1ccc(CN2C[C@@H]3OCCN(CC4CCCO4)[C@@H]3C2)cc1` (some centres undefined), for which the Percent Effect was found to be 2.03%.
For the compound `Cc1cc(C)c(CNC(=O)N2CCN(c3cnccn3)CC2)c(=O)[nH]1`, the Percent Effect was -1.35%.
As to `Cc1nc(CN(Cc2cccs2)C2CCS(=O)(=O)C2)oc1C` (centres undefined), the Percent Effect is -1.59%.
Take `CCOc1ccc(S(=O)(=O)NC(=O)CCC2CCCO2)cc1` (centres undefined): the Percent Effect is -7.18%.
On to `CC(C)NC(=O)N1CC[C@@H]2CN(Cc3ccccc3)S(=O)(=O)[C@@H]2CC1`, for which the Percent Effect came out at 131%.
Turning to `CN(Cc1ccc(F)cc1)C(=O)CN1CCCC(Cn2cncn2)C1` (centres undefined), the Percent Effect came to 1.84%.
The value for `CNS(=O)(=O)c1ccc(C(=O)N2CCCC(n3cccn3)C2)cc1` (centres undefined) was -7.33%; that for `Cc1ccc(F)c(-n2nnc(C(=O)O)c2-c2ccncc2)c1` was 2.72%; that for `CN(C)c1ccc(C(=O)NCC2(O)CCOCC2)cc1` was -2.16%.
For the compound `CNS(=O)(=O)CCCN1CCCC1c1cc(C)on1` (centres undefined), the Percent Effect turned out to be 1.65%.
Under `CCN1CC2(CC1=O)CN(Cc1cccs1)CCN(C(=O)C(C)C)C2` (centres undefined) stands 2.9%.
